# Results from publication PMC8384837, “Expanding the binding specificity for RNA recognition by a PUF domain”.
# Key:
# Test in all cases: yeast three-hybrid, YBZ-1, SC-Leu-His + 0.5 mM 3-AT, 4 days
# Settings in all cases: tags: N-Gal4 AD-HA kept; label: inside an RPR1-promoter hybrid RNA with tandem MS2 sites; ssRNA
# PUM1 PUF domain R5-GKS = PUM1 PUF domain R5-GKS (Homo sapiens, UniProt Q14671 828-1176, C1007G;R1008K;Q1011S)
# Method in brief: (§1)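 The interaction score is the log change in how often each variant appears, from input to selection. Frequencies came from PCR-amplified, Illumina-sequenced repeat regions of Pumilio-1 PUF domain libraries grown in strain YBZ-1 (LexA–MS2 coat fusion, HIS3 reporter) alongside matching RNA elements. Input plates were SC-Leu and selection plates were SC-Leu-His + 0.5 mM 3-AT, each for four days, and the log2 calculation used a pseudocount of 1 where a variant was absent.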
# PUM1 PUF domain R5-RQA = PUM1 PUF domain R5-RQA (Homo sapiens, UniProt Q14671 828-1176, C1007R;R1008Q;Q1011A)
# Method in brief: as §1
# PUM1 PUF domain R7-TVW = PUM1 PUF domain R7-TVW (Homo sapiens, UniProt Q14671 828-1176, S1079T;N1080V;E1083W)
# Method in brief: as §1
# PUM1 PUF domain R4-DWA = PUM1 PUF domain R4-DWA (Homo sapiens, UniProt Q14671 828-1176, N971D;H972W;Q975A)
# Method in brief: as §1
# PUM1 PUF domain R3-AIE = PUM1 PUF domain R3-AIE (Homo sapiens, UniProt Q14671 828-1176, C935A;R936I;Q939E)
# Method in brief: as §1
# PUM1 PUF domain R3-RIY = PUM1 PUF domain R3-RIY (Homo sapiens, UniProt Q14671 828-1176, C935R;R936I;Q939Y)
# Method in brief: as §1
# PUM1 PUF domain R4-RIF = PUM1 PUF domain R4-RIF (Homo sapiens, UniProt Q14671 828-1176, N971R;H972I;Q975F)
# Method in brief: as §1
# PUM1 PUF domain R7-EFS = PUM1 PUF domain R7-EFS (Homo sapiens, UniProt Q14671 828-1176, S1079E;N1080F;E1083S)
# Method in brief: as §1
# PUM1 PUF domain R5-GGE = PUM1 PUF domain R5-GGE (Homo sapiens, UniProt Q14671 828-1176, C1007G;R1008G;Q1011E)
# Method in brief: as §1
# PUM1 PUF domain R5-SED = PUM1 PUF domain R5-SED (Homo sapiens, UniProt Q14671 828-1176, C1007S;R1008E;Q1011D)
# Method in brief: as §1
sequence,measurement,setting,value
GGCUAGAACUAGUGGAUCCCCCGGCGCCCGGCGGCUCGAGCCCGGGUAAGUGUCAAUAGUCUGCAUGCCGCCGGGCGCCAUGCCUGCAGGUCGACUCUAGAAAACAUG,binding signal,PUM1 PUF domain R5-GKS,0.75 log2 enrichment (interaction score)
same,binding signal,PUM1 PUF domain R5-RQA,4.83 log2 enrichment (interaction score)
GGCUAGAACUAGUGGAUCCCCCGGCGCCCGGCGGCUCGAGCCCGGGUAAGUUUAAAUAGUCUGCAUGCCGCCGGGCGCCAUGCCUGCAGGUCGACUCUAGAAAACAUG,binding signal,PUM1 PUF domain R7-TVW,3 log2 enrichment (interaction score)
GGCUAGAACUAGUGGAUCCCCCGGCGCCCGGCGGCUCGAGCCCGGGUAAGUGUACAUAGUCUGCAUGCCGCCGGGCGCCAUGCCUGCAGGUCGACUCUAGAAAACAUG,binding signal,PUM1 PUF domain R4-DWA,5.13 log2 enrichment (interaction score)
GGCUAGAACUAGUGGAUCCCCCGGCGCCCGGCGGCUCGAGCCCGGGUAAGUGUAAGUAGUCUGCAUGCCGCCGGGCGCCAUGCCUGCAGGUCGACUCUAGAAAACAUG,binding signal,PUM1 PUF domain R3-AIE,2.83 log2 enrichment (interaction score)
GGCUAGAACUAGUGGAUCCCCCGGCGCCCGGCGGCUCGAGCCCGGGUAAGUGUAAUUAGUCUGCAUGCCGCCGGGCGCCAUGCCUGCAGGUCGACUCUAGAAAACAUG,binding signal,PUM1 PUF domain R3-RIY,2.12 log2 enrichment (interaction score)
GGCUAGAACUAGUGGAUCCCCCGGCGCCCGGCGGCUCGAGCCCGGGUAAGUGUUAAUAGUCUGCAUGCCGCCGGGCGCCAUGCCUGCAGGUCGACUCUAGAAAACAUG,binding signal,PUM1 PUF domain R5-GKS,3.25 log2 enrichment (interaction score)
same,binding signal,PUM1 PUF domain R5-RQA,5.37 log2 enrichment (interaction score)
GGCUAGAACUAGUGGAUCCCCCGGCGCCCGGCGGCUCGAGCCCGGGUAAGUGUAAAUAGUCUGCAUGCCGCCGGGCGCCAUGCCUGCAGGUCGACUCUAGAAAACAUG,binding signal,PUM1 PUF domain R4-RIF,5.22 log2 enrichment (interaction score)
same,binding signal,PUM1 PUF domain R4-DWA,5.39 log2 enrichment (interaction score)
GGCUAGAACUAGUGGAUCCCCCGGCGCCCGGCGGCUCGAGCCCGGGUAAGUCUAAAUAGUCUGCAUGCCGCCGGGCGCCAUGCCUGCAGGUCGACUCUAGAAAACAUG,binding signal,PUM1 PUF domain R7-EFS,2.94 log2 enrichment (interaction score)
GGCUAGAACUAGUGGAUCCCCCGGCGCCCGGCGGCUCGAGCCCGGGUAAGUGUGAAUAGUCUGCAUGCCGCCGGGCGCCAUGCCUGCAGGUCGACUCUAGAAAACAUG,binding signal,PUM1 PUF domain R5-RQA,0.37 log2 enrichment (interaction score)
same,binding signal,PUM1 PUF domain R5-GGE,3.62 log2 enrichment (interaction score)
same,binding signal,PUM1 PUF domain R5-SED,5.49 log2 enrichment (interaction score)
